Data as given in ChEMBL document CHEMBL1157539, “Thousands of chemical starting points for antimalarial lead identification” (Nature, 2010).

Key:
Type in all cases: functional
Plasmodium falciparum [1] = test: GSK_TCMDC: Inhibition of Plasmodium falciparum 3D7 in whole red blood cells, using parasite LDH activity as an index of growth. Test compounds present at 2uM
Plasmodium falciparum [2] = test: GSK_TCMDC: Inhibition of Plasmodium falciparum Dd2 in whole red blood cells, using parasite LDH activity as an index of growth. Test compounds present at 2uM
HepG2 = test: GSK_TCMDC: Percent inhibition of human HepG2 cell line. Test compounds present at 10uM.

Row | SMILES | Inhibition (Plasmodium falciparum [1]) [%] | Inhibition (Plasmodium falciparum [2]) [%] | Inhibition (HepG2) [%]
1 | CN(C)CCC1CCN(CCS(=O)(=O)c2cccc(Nc3ccc(-c4cccc(F)c4)cn3)c2)CC1 | 100 | 59 | 94
2 | CC1CCCC(Nc2noc(-c3sccc3Br)n2)C1 (stereo unspecified) | 100 | 99 | 7
3 | COc1ccc(Nc2nccc(NCCNC(=O)Nc3ccccc3F)n2)cc1 | 85 | 4 | 4
4 | CCNc1cc(-c2cccc(OC)c2)nc(Nc2ccc(F)cc2)n1 | 87 | 23 | 11
5 | Fc1ccc(-c2csc3ncnc(Cl)c23)cc1 | 94 | 95 | 3
6 | Cc1cccc2nc(-c3cccc(-c4ccc(NC(=O)c5ccoc5)cc4)c3)[nH]c12 | 99 | 56 | 65
7 | CC(C)CCN1CCC(Oc2cccc(NC(=O)c3ccc(C(F)(F)F)cc3)c2)CC1.O=C(O)C(F)(F)F | 98 | 6 | 39
8 | CCCCC(CCCC)CN1C(=O)C(c2ccccc2)(c2ccccc2)N=C1N.O=CO | 96 | 96 | 28
9 | COc1ccc(NC(=O)NCC2CCCN(CCCCCNC(=O)/C=C/c3ccc(Cl)c(Cl)c3)C2)c(OC)c1 (stereo unspecified) | 95 | 0 | 8
10 | Cc1nc(NCc2ccccc2)cc(NCC(O)c2ccc(O)cc2)n1 (stereo unspecified) | 85 | 10 | 5
11 | Br.CC1(C)NC(N)=NC(=N)N1OCCCc1ccc(Cl)cc1Cl | 95 | 95 | 54
12 | O=C(/C=C/c1ccsc1)N1CCC(CCN2CCC(c3c[nH]c4ccccc34)CC2)CC1 | 88 | 24 | 37
13 | CC(C)NCc1cccc(-c2ccc(NC(=O)c3ccc(F)cc3)cc2)c1.O=C(O)C(F)(F)F | 92 | 3 | 7
14 | O=C(C=Cc1ccc(Cl)c(Cl)c1)NCCCCCN1CCC(CCCNS(=O)(=O)c2cccc(C(F)(F)F)c2)CC1 | 100 | 59 | 99
15 | Cn1ccnc1CNC(=O)c1ccc(-c2cccc(-c3nc4cc(F)ccc4[nH]3)c2)cc1 | 96 | 8 | 8
16 | COc1cc(Nc2ccc3cc(S(=O)(=O)N4CCCCC4C)ccc3n2)cc(OC)c1OC (stereo unspecified) | 88 | 78 | 0

Row | SMILES | Inhibition (Plasmodium falciparum [1]) [%] | Inhibition (Plasmodium falciparum [2]) [%] | Inhibition (HepG2) [%]
17 | Cc1cccc2nc(-c3ccc(-c4ccc(CNCc5cnn(-c6ccccc6)n5)cc4)cc3)[nH]c12.O=C(O)C(F)(F)F | 100 | 99 | 35
18 | O=C(O)C(F)(F)F.c1ccc2[nH]c(-c3ccc(-c4ccc(CNC5CC5)cc4)s3)nc2c1 | 91 | 19 | 25
19 | CC[C@H](NC(=O)c1c(CC2CCN(CC(C)=O)CC2)c(-c2ccccc2)nc2ccccc12)c1ccccc1 | 97 | 96 | 7
20 | CCNC(=O)N[C@@H]1CN[C@@H](C#Cc2cc3c(Nc4ccc(OCc5cccc(F)c5)c(Cl)c4)ncnc3s2)C1 | 85 | 27 | 0
21 | Cc1ccccc1CNc1ccc2nc(N)nc(N)c2c1 | 100 | 90 | 59
22 | O=C(CSc1nc(-c2ccccc2Cl)ns1)Nc1cccc(F)c1 | 93 | 81 | 0
23 | Nc1cc(-c2ccc3ccccc3c2)nc2ccccc12 | 99 | 52 | 19
24 | CC1CCCN(Cc2cc(Cl)cc(Cl)c2O)C1 (stereo unspecified) | 89 | 77 | 22
25 | N#Cc1ccc(N2CCN(Cc3ccc(-c4ccc(-c5nc6cc(F)ccc6[nH]5)s4)cc3)CC2)nc1.O=C(O)C(F)(F)F | 100 | 78 | 12
26 | Cc1nn(C)cc1C(C)Nc1nncc(-c2ccc(C(F)(F)F)cc2)n1 (stereo unspecified) | 100 | 99 | 0
27 | CC(=O)Nc1ccc(CN2CCC(NC(=O)c3ccc(-c4cccc(Cl)c4)s3)CC2)cc1.O=C(O)C(F)(F)F | 97 | 59 | 34
28 | N=C(N)NC(=O)Nc1cc(Br)c(Br)c(Br)c1 | 100 | 89 | 0
29 | CN1CCN(c2ccnc3cc4c(cc23)N(C(=O)Nc2ccc(-c3ccncc3)c3ccccc23)CC4)CC1.Cl | 100 | 97 | 10
30 | O=C(O)C(F)(F)F.O=[N+]([O-])c1cccc(CNCC2CCN(Cc3ccc(O)cc3)CC2)c1 | 98 | 5 | 8
31 | Fc1ccc2[nH]c(-c3ccc(-c4ccc(CNCCc5ccncc5)cc4)s3)nc2c1.O=C(O)C(F)(F)F | 99 | 100 | 34
32 | Nc1c2ccccc2nc2ccc(-c3ccccc3)cc12 | 100 | 99 | 100
